Results published in the supplement of paper PMC6555819.

How the values were obtained:
Assay in all cases: PBM binding z-score (relative to random genomic background probes); higher = stronger binding; sequences stand for … in GC…GCGATTGACAGCGTAGAATGAAGG
[1] = system: FXR:RXRa (NR concentration 270 nM, RXRa partner concentration 90 nM)
Summary of the method: (§1)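 Binding z-scores were set against random background probes. The data came from custom Agilent 4×180K protein-binding microarrays carrying double-stranded probes with 34-nt variable regions, incubated 1 h with ligand-free nuclear receptor dimers. Partner-specific antibodies detected binding, and scanned fluorescence was regression-normalized.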

[2] = system: LXRa:RXRa (NR concentration 270 nM, RXRa partner concentration 90 nM)
Summary of the method: as §1

[3] = system: LXRa homodimer (NR concentration 270 nM)
Summary of the method: as §1

[4] = system: LXRb:RXRa (NR concentration 270 nM, RXRa partner concentration 90 nM)
Summary of the method: as §1

[5] = system: LXRb homodimer (NR concentration 270 nM)
Summary of the method: as §1

[6] = system: PPARa:RXRa (NR concentration 270 nM, RXRa partner concentration 90 nM)
Summary of the method: as §1

[7] = system: PPARg:RXRa (NR concentration 180 nM, RXRa partner concentration 90 nM)
Summary of the method: as §1

[8] = system: PPARg:RXRa 270nM:90nM, anti-RXR (NR concentration 270 nM, RXRa partner concentration 90 nM)
Summary of the method: as §1

[9] = system: PPARg:RXRa 30nM:10nM, anti-RXR (NR concentration 30 nM, RXRa partner concentration 10 nM)
Summary of the method: as §1

[10] = system: PPARg:RXRa 90nM:30nM, anti-RXR (NR concentration 90 nM, RXRa partner concentration 30 nM)
Summary of the method: as §1

[11] = system: PPARg:RXRa DBDmut IVT, anti-RXR (DBD mutation: RXRa K156A/R161A, NR concentration 270 nM, RXRa partner concentration 90 nM)
Summary of the method: as §1

[12] = system: PPARg:RXRa IVT, anti-PPARg (NR concentration 270 nM, RXRa partner concentration 90 nM)
Summary of the method: as §1

[13] = system: PPARg DBDmut:RXRa IVT, anti-PPARg (DBD mutation: PPARg1 K132A/R137A, NR concentration 270 nM, RXRa partner concentration 90 nM)
Summary of the method: as §1

[14] = system: PPARg DBDmut IVT, anti-PPARg (DBD mutation: PPARg1 K132A/R137A, NR concentration 270 nM)
Summary of the method: as §1

[15] = system: PPARg homodimer (NR concentration 180 nM)
Summary of the method: as §1

[16] = system: PXR:RXRa (NR concentration 270 nM, RXRa partner concentration 90 nM)
Summary of the method: as §1

[17] = system: PXR homodimer (NR concentration 270 nM)
Summary of the method: as §1

[18] = system: RARa:RXR (NR concentration 270 nM, RXRa partner concentration 90 nM)
Summary of the method: as §1

[19] = system: RARa homodimer (NR concentration 270 nM)
Summary of the method: as §1

[20] = system: RARb:RXRa (NR concentration 270 nM, RXRa partner concentration 90 nM)
Summary of the method: as §1

Sequence	PBM binding z-score [1]	PBM binding z-score [2]	PBM binding z-score [3]	PBM binding z-score [4]	PBM binding z-score [5]	PBM binding z-score [6]	PBM binding z-score [7]	PBM binding z-score [8]	PBM binding z-score [9]	PBM binding z-score [10]	PBM binding z-score [11]	PBM binding z-score [12]	PBM binding z-score [13]	PBM binding z-score [14]	PBM binding z-score [15]	PBM binding z-score [16]	PBM binding z-score [17]	PBM binding z-score [18]	PBM binding z-score [19]	PBM binding z-score [20]
CCTCAAAGTTCAACTAAGGTAACGTAAAGCACGC	6.89	6.33	4.64	4.52	2.85	5.12	3.17	4.09	1.44	2.86	0.946	0.996	1.12	0.201	4.29	5.71	4.04	4.47	3.41	5.33
GATACAGAGTCAAGGCCAGAGTACGCGTATTGAT	-0.608	-0.442	-0.531	-0.627	-0.712	-0.293	0.646	-0.0744	-0.0806	-0.0588	-0.108	-0.0303	0.127	-0.418	-0.301	-0.285	-0.253	-0.181	-1.07	0.288
CGTCTAAGTTCAACTAAGGTAACGTAAAGCACGC	5.42	4.54	1.66	2.8	0.991	3.67	1.24	2.06	0.533	1.24	0.256	0.683	0.378	0.759	1.95	5.04	4.82	3.08	1.48	4
ACTAGTTGGTCAGCTGAGGTCACAAACAATTCGG	2.51	2.67	2.22	3.43	0.432	3.72	1.41	2.05	0.167	1.14	1.09	2.67	-0.0448	0.681	2.75	5.42	1.38	4.65	1.05	3.53
AGTCAAAGTTCAGGCCGAGGTAACGTAAAGCACG	4.1	4.03	1.27	1.71	0.0903	3.25	4.14	5.07	1.71	4.1	-0.249	1.8	0.687	0.000554	2.4	3.17	1.77	3	0.163	4.4
ACAGACAGCTGATGAAGGTAACTCAGGCTATCAT	-0.294	-0.43	-0.191	-0.692	-0.451	-0.305	0.649	-0.383	-0.233	0.0374	-0.796	-0.158	0.246	0.14	0.00151	-0.216	-0.158	0.0124	0.287	-0.232
CCTCGGAGGACAGAAGGTCAGCGCTGTCCGCTTT	1.68	2.01	0.184	1.17	-0.704	2.2	-0.154	1.57	-0.543	0.613	-0.144	0.0652	-1.29	-1.5	1.24	1.96	-0.497	2.76	0.504	3.68
CCTTACGGGGCACGAGGTTATAGCACGACGAGCG	0.567	0.879	-0.304	0.509	-0.823	2.26	2.22	2.19	0.265	1.49	1.87	2.38	0.9	-1.3	0.427	0.836	-0.487	1.6	-0.309	1.9
TAGCCTAGGTCAGATCCGGCCAGTATACGCTATA	1.78	1.41	-0.272	1.05	-0.172	1.69	0.79	0.773	-0.199	0.368	0.634	1.52	0.095	-0.353	0.289	1.09	-0.796	1.12	-0.924	3.17
GCTGCTAGGTCAACTGATGGTTAGCTAAAGCTCG	4.53	2.96	0.0508	1.97	0.22	3.58	2.88	3.09	0.818	1.99	5.04	4.29	1.41	-0.602	1.62	1.55	-0.971	2.73	-0.0413	4.31
CCGACTGTGGCAGAAAGGTTACCATACCATCCGG	0.385	0.528	0.0726	0.75	-0.636	2.16	2.03	3.65	1.73	3.6	0.332	0.812	-0.741	-1.03	0.662	0.984	-0.427	1.47	-0.0301	1.45
CCTACTGGGCCAAAAAGGTCATAGATGCCGATAA	3.54	4.14	2.44	4.1	-0.00458	5.14	3.89	4.29	1.84	3.55	3.18	4.3	0.551	-0.44	3.27	4.51	1.73	5.33	1.49	3.98
TATACAGGGTCGAAGGCCAGAGTACGAATGTCGA	1.27	1.32	-0.263	1.01	0.799	2.44	2.45	3.28	1.28	2.65	-0.348	1.5	1.05	0.465	0.74	1.01	-0.0237	1.61	-0.116	1.75
ACTAGCAGGCAAAGGGTCACTCAAGATTAGTCCG	2.62	2.93	0.422	2.94	-0.218	4.2	5.28	5.86	4.68	6.43	0.313	2.76	-0.0407	-1.05	2.82	3.4	0.241	4.35	1.42	3.42
